In the supplement of paper PMC5641865, “A screen for kinase inhibitors identifies antimicrobial imidazopyridine aminofurazans as specific inhibitors of the Listeria monocytogenes PASTA kinase PrkA” (The Journal of Biological Chemistry, 2017):
± gives the standard deviation of the averaged measurements.
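Also: End-point A600 read in BHI broth at 37 °C with 2% DMSO, inhibition computed as (1 − OD with compound plus ceftriaxone ÷ OD with ceftriaxone only) × 100.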

The compounds below were run on Listeria monocytogenes 10403S (assay: growth inhibition relative to ceftriaxone-alone control; higher = stronger potentiation of ceftriaxone growth inhibition). Settings: 10 µM; ceftriaxone 1 ug/ml; 12 h.
Compound `COc1cccc(-n2ncc3c(N/N=C/c4ccncc4)ncnc32)c1` has a growth inhibition of -5.6 ± 4.6%.
With `CCOc1cc2ncc(C#N)c(Nc3ccc(OCc4ccccn4)c(Cl)c3)c2cc1NC(=O)/C=C/CN(C)C` [Neratinib (HKI-272)] the growth inhibition was 12.3 ± 9.7%.
Work on `CCN(CC)CCNC(=O)c1c(C)[nH]c(/C=C2\C(=O)Nc3ccc(F)cc32)c1C` [Sunitinib Malate (Sutent)] yielded a growth inhibition of 73.6 ± 12%.
Work on `NS(=O)(=O)c1cccc(-c2cc3ccncc3cc2OCc2ccccc2)c1` yielded a growth inhibition of 8.53 ± 3.9%.
`COc1cc(Nc2c(C#N)cnc3cc(OCCCN4CCN(C)CC4)c(OC)cc23)c(Cl)cc1Cl` [Bosutinib (SKI-606)] gave a growth inhibition of 72.2 ± 1.1%.
In the case of `CCn1c(-c2nonc2N)nc2cnc(Oc3cccc(NC(=O)c4ccc(OCCN5CCOCC5)cc4)c3)cc21`, the growth inhibition is reported as 0.09 ± 1.7%.
Work on `CCn1c(-c2nonc2N)nc2c(C#CC(C)(C)O)ncc(OC[C@H]3CCCNC3)c21` yielded a growth inhibition of 98.398 ± 0.078%.
`CN(C[C@@H]1COCCO1)S(=O)(=O)Nc1ccc2ccc3ncc(-c4cnn(C)c4)cc3c(=O)c2c1` gave a growth inhibition of -22.01 ± 0.12%.
`CN1CCC(n2cnc(-c3ccc(F)cc3)c2-c2ccnc(Nc3ccccc3)n2)CC1` showed a growth inhibition of -8.92 ± 3.6%.
Compound `CCn1c(-c2nonc2N)nc2c(C#CC(C)(C)O)ncc(OC3CCNCC3)c21` has a growth inhibition of 77 ± 1.4%.
`Cc1ccc(C(=O)NC2CC2)cc1-c1ccc2[nH]ncc2c1` showed a growth inhibition of 8.37 ± 0.62%.
With `Cc1[nH]c(/C=C2\C(=O)Nc3ccccc32)c(C)c1CCC(=O)O` the growth inhibition was 98.7 ± 2.4%.
`CCn1c(-c2nonc2N)nc2c(C#CC(C)(C)O)nc(CN3CCCC3)cc21` showed a growth inhibition of 4.95 ± 5.7%.
`COc1cc2/c(=N/c3ccc(Br)cc3F)nc[nH]c2cc1OCC1CCN(C)CC1` [Vandetanib (Zactima)] gave a growth inhibition of 24.2 ± 29%.
`N#Cc1cccc(Nc2nccc(-c3cnn4ncccc34)n2)c1` showed a growth inhibition of -0.568 ± 0.54%.
With `COc1cc2ncnc(Nc3ccc(O)c(Br)c3)c2cc1OC` the growth inhibition was 13.4 ± 5.2%.
With `CCS(=O)(=O)c1ccc(OC)c(Nc2nccc(N(C)c3ccc4c(C)n[nH]c4c3)n2)c1` the growth inhibition was 0.981 ± 2.5%.
With `CN1CCC(n2cnc(-c3ccc(F)cc3)c2-c2ccnc(N)n2)CC1` the growth inhibition was -0.672 ± 2%.
`CCn1c(-c2nonc2N)nc2c(N3CCCC3)nccc21` was tested, and the growth inhibition was 18.7 ± 38%.
In the case of `Cn1cnc2c(F)c(Nc3ccc(Br)cc3Cl)c(C(=O)NOCCO)cc21` [AZD6244 (Selumetinib)], the growth inhibition is reported as 0.682 ± 22%.
`NS(=O)(=O)c1ccc(N/N=C2\C(=O)Nc3ccc(Cl)cc32)cc1` gave a growth inhibition of -12.5 ± 11%.
`Oc1cccc(-c2nc(N3CCOCC3)c3oc4ncccc4c3n2)c1` showed a growth inhibition of 22.4 ± 24%.
`Fc1ccc(-c2nn3ncccc3c2-c2ccnc(Nc3ccc4c(c3)OCCO4)n2)cc1` was tested, and the growth inhibition was -7.99 ± 5.2%.
In the case of `CNC(=O)c1ccccc1Sc1ccc2c(/C=C/c3ccccn3)n[nH]c2c1` [Axitinib], the growth inhibition is reported as -11.8 ± 14%.
Work on `Nc1ccc(-c2ccc3ncc4ccc(=O)n(-c5cccc(C(F)(F)F)c5)c4c3c2)cn1` [Torin 2] yielded a growth inhibition of -20 ± 12%.
Compound `NS(=O)(=O)c1cccc(Nc2cc(-c3ccc(F)cc3)n[nH]2)c1` has a growth inhibition of -5.13 ± 10%.
`NC(=O)Nc1sc(-c2ccc(F)cc2)cc1C(N)=O` gave a growth inhibition of 40.9 ± 15%.
`NS(=O)(=O)c1ccc(Nc2cc(-c3ccc(O)c(F)c3)n[nH]2)cc1` showed a growth inhibition of 10.1 ± 4.6%.
Work on `Oc1cccc(-c2nc(-c3ccccc3)[nH]c2-c2ccncc2)c1` yielded a growth inhibition of -3.01 ± 1.1%.
In the case of `COc1cc2ncn(-c3cc(OCc4ccccc4C(F)(F)F)c(C(C)=O)s3)c2cc1OC`, the growth inhibition is reported as 11.2 ± 1.6%.
`CC1(C)CC(n2cnc(-c3ccc(F)cc3)c2-c2ccnc(N)n2)CC(C)(C)N1` was tested, and the growth inhibition was -11.4 ± 8.9%.
With `OCCn1cc(-c2cnc3nnn(Cc4ccc5ncccc5c4)c3n2)cn1` the growth inhibition was 22.9 ± 24%.
For `CCOc1cc2ncc(C#N)c(Nc3ccc(F)c(Cl)c3)c2cc1NC(=O)/C=C/CN(C)C` [Pelitinib (EKB-569)], the growth inhibition was 14.9 ± 10%.
Compound `Cc1ccc(NC(=O)CC2CC2)cc1-c1ccc(C(=O)NCC2CC2)cc1` has a growth inhibition of -0.462 ± 0.33%.
For `CCc1cnn2c(NCc3ccc[n+]([O-])c3)cc(N3CCCC[C@H]3CCO)nc12`, the growth inhibition was -2.28 ± 10%.
In the case of `O=C(c1ccc(/C=C/c2n[nH]c3ccccc23)cc1)N1CCNCC1`, the growth inhibition is reported as 7.15 ± 1.2%.
`CNC(=O)c1ccc(C)c(-n2c(C)cc(OCc3ccc(F)cc3F)c(Br)c2=O)c1` was tested, and the growth inhibition was 35.2 ± 11%.
Work on `NC(=O)c1cccc(Nc2nccc(Nc3cccc4[nH]ncc34)n2)c1` yielded a growth inhibition of 0.727 ± 1.3%.
